Data taken from PubChem BioAssay (NCATS).
Records with an inconclusive call do not appear. Entries that show only a call come without a potency. Calls of active or inactive are those of the source. Calls follow the shape of the dose curve; as a rule, active = well fitted cell-killing curve with a large enough effect; inconclusive = small, poorly fitted or top-dose-only effect, or effect the other way; inactive = no such curve, though single readings can be large or run the other way.

Assay: Quantitative High-Throughput drug screen in 47 multiple myeloma cell lines against the NCATS MIPE library collection: KMM1_JCRB cell viability assay (AID 1918960); also: nearly all actives have a fitted effect of over 30% in size
Conditions: KMM1 myeloma viability, CellTiter-Glo ATP luminescence, 48 h; series mostly up to 45.8 µM
Excerpt: PI: Beverly A. Mock Ph.D.
Laboratory of Cancer Biology and Genetics,
Center for Cancer Research, National Cancer Institute,
National Institute of Health, Bethesda, Maryland
Drug resistance and disease progression are common in multiple myeloma (MM) patients, underscoring the need for new therapeutic combinations. […] We hypothesized that effective combinations would reduce MYC expression and enhance p16 activity. […] These preclinical data identify potentially useful drug combinations for evaluation in drug-resistant MM and reveal potential mechanisms of combined drug sensitivity.
Described herein is the primary MIPE qHTS used to cherrypick compounds. Validated compounds were then further tested for potential synergistic activiy.
[1] Peat TJ, Gaikwad SM, Dubois W, Gyabaah-Kessie N, Zhang S, Gorjifard S, Phyo Z, Andres M, Hughitt VK, Simpson RM, Miller MA, Girvin AT, Taylor A, Williams D, D'Antonio N, Zhang Y, Rajagopalan A, Flietner E, Wilson K, Zhang X, Shinn P, Klumpp-Thomas C, McKnight C, Itkin Z, Chen L, Kazandijian D, Zhang J, Michalowski AM, Simmons JK, Keats J, Thomas CJ, Mock BA. Drug combinations identified by high-throughput screening promote cell cycle transition and upregulate Smad pathways in myeloma. Cancer Lett. 2023 Aug 1;568:216284. doi: 10.1016/j.canlet.2023.216284. Epub 2023 Jun 24. PMID: 37356470; PMCID: PMC10408729.
SEQUENCE No. (e.g., 1, 2, 3, etc.); […] (e.g., Cells, Incubation, Reagent, etc.); VALUE and DESCRIPTION.
1; Cells; 5 uL; white, solid bottom 1536-well Greiner assay plate.
2; Compounds; 23 nL; Kalypsis pin tool (Wako USA) equipped with a 1536-well pin head to transfer to the assay plates.
3; Incubation; 48 hours; 37C incubation.
4; Reagent;5uL; CellTiter Glo (Promega).
5; Detector; 425V; Luminescence; Viewlux PerkinElmer.
NOTES (numbers refer to Sequence numbers above)
1. The cell-based screening methods employed in this study were like those previously published. Briefly, the corresponding myeloma cell lines were screened in 1,536-well plates with 500 cells, 5-uL per well for inhibition of cell viability (assessed by measuring ATP levels with CellTiterGlo).
2. NCATS MIPE 4.0 library of approved and investigational drugs were added using the Kalypsis pin tool. Wells treated with DMSO only for 100% viability and media only cells for 0% viability were used as controls.
3. The assay plates were covered and incubated for 48 hours in a 37C, 5% CO2 incubator with controlled humidity.
4. After 48 hours, CellTilter-GloTM luminescent substrate mix (Promega) reagent was added to the assay plate and plates we incubated for 5 min at room temperature.
5. Signal was measured as median relative luminescence units on a ViewLux (PerkinElmer) multiplate reader.
[1] Heske CM, Davis MI, Baumgart JT, Wilson K, Gormally MV, Chen L, Zhang X, Ceribelli M, Duveau DY, Guha R, Ferrer M, Arnaldez FI, Ji J, Tran HL, Zhang Y, Mendoza A, Helman LJ, Thomas CJ. Matrix Screen Identifies Synergistic Combination of PARP Inhibitors and Nicotinamide Phosphoribosyltransferase (NAMPT) Inhibitors in Ewing Sarcoma. Clin Cancer Res. 2017 Dec 1;23(23):7301-7311. doi: 10.1158/1078-0432.CCR-17-1121. Epub 2017 Sep 12. PMID: 28899971; PMCID: PMC6636827.
Potency is read from the fitted curve at half-maximal effect.

SMILES	Potency
COc1cc(OC)c(OC)cc1C=O	inactive
CN1C(=O)COc2c(C(=O)NC3CN4CCC3CC4)cc(Cl)cc21 (stereo unspecified)	inactive
CN1C(=O)CCS(=O)(=O)C1c1ccc(Cl)cc1 (stereo unspecified)	inactive
C[C@]12CC[C@@H]3c4ccc(OC(=O)N(CCCl)CCCl)cc4CC[C@H]3[C@@H]1CC[C@@H]2OP(=O)(O)O	inactive
C[C@](O)(CS(=O)(=O)c1ccc(F)cc1)C(=O)Nc1ccc(C#N)c(C(F)(F)F)c1	8.33 µM (active)
CC(C)c1cccc(C(C)C)c1O	inactive
C[C@]12CCC(=O)C=C1CC[C@@H]1[C@H]3CC[C@](C)(O)[C@@]3(C)CC[C@@H]12	10.8 µM (active)
O=C(O)CCCc1ccc(N(CCCl)CCCl)cc1	inactive
CC(C)C[C@H](CN)CC(=O)O	inactive
C[C@]12CC[C@H]3[C@@H](CC[C@@]45O[C@H]4C(O)=C(C#N)C[C@]35C)[C@H]1CC[C@H]2O	inactive
CCC1(c2ccc(N)cc2)CCC(=O)NC1=O (stereo unspecified)	inactive
